Assay results from the OligoGym collection.

Target: TMEM130
Test: pooled miR-30 sensor sort-seq; sequence = guide strand
Settings: shRNA
Further: reference of the scale not given here.

| Sequence | sensor-assay potency score (higher = more potent) |
| --- | --- |
| ATAGTTATAATAGACCACGGAG | -0.516 |
| TAGAGAAACAAGGCGGTCTTGA | 0.529 |
| TAGTTATGGATTTTTAACCCTT | -0.844 |
| TTCTGCTTCACAGCCCTCGTGG | -0.803 |
| TTGTCCTTGGCCACCAGGCTGG | -1.04 |
| TTGCCAGTAAGCACCAGCGGGG | -1.3 |
| TTTATTTAGCAACAATGGCAGT | -0.968 |
| TATTGTCTCAGCCACAGCCCAG | -1.4 |
| TTGGAAGGTCTGAATTAGGGTG | 0.0908 |

Target: TMEM140
Test: as above
Settings: shRNA

| Sequence | sensor-assay potency score (higher = more potent) |
| --- | --- |
| TGACACTGTAGGGTGCTGGTGT | 0.184 |
| TAGAAGCCGATTCTCAGGTTGG | -0.232 |
| TATGATGCTCATGAACAGCAGC | -0.769 |
| AAGAGCGTAAAACATCAGGCAG | -0.966 |
| ATGAACAGCAGCTGGTCGCGCC | -1.18 |
| TGCTCATGAACAGCAGCTGGTC | -1.48 |
| TGTACTAAGAAGTCACAGGTGC | 0.194 |
| TCTCTCATCACTGTTGCACTGG | 0.0267 |
| TTATAGAAGCCGATTCTCAGGT | 0.174 |
| ATCACGAGGACTATGATGCTCA | -0.61 |
| TATAGAAGCCGATTCTCAGGTT | 0.501 |
| ATGCTCATGAACAGCAGCTGGT | -1.09 |
